TROY signal inh = TROY signaling inhibition; 0.98% of 360,000 active; Q293 LMP1-TROYcd NF-kB luciferase reporter, 4 h; inhibition, % at 10 µM;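 active means compounds whose plate-normalised and pattern-corrected inhibition of the luciferase reporter signal at the single screening dose is 50% or more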
Platelet DG rel = modulates dense granule release in human platelets; human platelet-rich plasma, SFLLRN dense granule ATP release, luminescence; inhibition, %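 (compounds screened at 7.5 µM in platelet-rich plasma)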; 0.22% of 300,000 active; AID 1663;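 active means mean replicate score, as percent of positive control, at or above 50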
TWEAK Fn14 block = blocks TWEAK-Fn14 interaction in a reporter cell assay; inhibition, % at 10 µM; TWEAK-stimulated Fn14 reporter cells, luciferase luminescence, 8 h; AID 1159606; 2% of 360,000 active; in the data active means inhibition above about 50%
PPC-1+TRAIL kill = kills PPC-1 cancer cells in the presence of TRAIL. PPC-1 cells + TRAIL, ATPLite viability luminescence. cell killing (% activity), % at 4 µM or 5 µM. 0.41% of 220,000 active. AID 1443;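 active means cell killing above 50% in the first pass at 4 µM, then a duplicate retest at 5 µM averaging 50% or more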;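 further: plate controls were cells with TRAIL plus DMSO for no effect and medium-only wells lacking cells for full effect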
TRAIL sens C8 = caspase-8 TRAIL sensitization | NB7+C8 cells + TRAIL, ATPlite viability luminescence | inhibition (viability loss, TRAIL sensitization), % at 10 µM | 1% of 360,000 active | AID 624354;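 active means compounds causing at least 50% loss of cell viability in the single-dose screen, relative to plate controls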
HSP90 inh = blocks HSP90-mediated luciferase refolding in reticulocyte lysate; Rabbit reticulocyte lysate, luciferase refolding luminescence, 3 h; 0.91% of 290,000 active; AID 1789; inhibition, % at 5.6 µM;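 active means inhibition above the screen-wide mean plus 3 SD, computed separately per campaign, cut at about 16% in these data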;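 further: 0% = DMSO wells and 100% = 60 µM geldanamycin wells; inhibitors lower the luminescence because luciferase stays unfolded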
PPC-1 tox = kills PPC-1 cells; 50% of 1,200 active; cytotoxicity, % at 5 µM; shares compounds with PPC-1+TRAIL kill; PPC-1 viability, ATPlite luminescence, overnight;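 active means reconfirmed compounds whose average cytotoxicity reaches 50% or more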;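 further: 0% = DMSO-treated cells and 100% = wells holding medium but no cells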
Active calls of the source: *. Hits are enriched below; roughly 3.5% of the tested compounds scored in any of these assays.

Results for O=C(/C=C/[C@H]1O[C@@H](n2cnc3c(NC(=O)c4ccccc4)ncnc32)[C@H](O)[C@@H]1O)NC1CCCCC1 ?
TROY signal inh: 8; TWEAK Fn14 block: -8; TRAIL sens C8: -9

Results for CCOc1ccc(Br)cc1S(=O)(=O)Nc1cccc(S(=O)(=O)N2CCOCC2)c1 ?
TROY signal inh: 0; TWEAK Fn14 block: 8; TRAIL sens C8: -5

How did Cc1ccc(C(=O)Nc2ncc3c(Cl)cccc3n2)cc1 do in these assays?
TROY signal inh: 39; Platelet DG rel: 19; TWEAK Fn14 block: 82*; PPC-1+TRAIL kill: 74*; TRAIL sens C8: 83*; HSP90 inh: 2; PPC-1 tox: 67*

Results for CC(C)(C)OC(=O)N1CCC(NC(=O)c2[nH]cnc2C(=O)Nc2ccon2)CC1 ?
TROY signal inh: -21; TWEAK Fn14 block: 12; TRAIL sens C8: -11

Results for Cc1ccccc1/C=N/Nc1nc2ccccc2[nH]1 ?
TROY signal inh: -29; Platelet DG rel: -1; TWEAK Fn14 block: 7; PPC-1+TRAIL kill: -5; TRAIL sens C8: 1; HSP90 inh: 5

How did Cc1ccc(C)c(N2CCN(S(=O)(=O)c3csc(C(N)=O)c3)CC2)c1 do in these assays?
TROY signal inh: 31; Platelet DG rel: -6; TWEAK Fn14 block: 15; TRAIL sens C8: -5; HSP90 inh: 4

Results for CC1CCCN(c2ncnc3c2cnn3-c2ccccc2)C1 (stereo not drawn) ?
TROY signal inh: 80*; Platelet DG rel: -5; TWEAK Fn14 block: 92*; PPC-1+TRAIL kill: 78*; TRAIL sens C8: 86*; PPC-1 tox: 78*

Results for O=C(OCc1cnc(Cl)s1)c1ccccc1Cl ?
TROY signal inh: -33; Platelet DG rel: -2; TWEAK Fn14 block: -26; PPC-1+TRAIL kill: 13; TRAIL sens C8: 0; HSP90 inh: -8

How did c1ccc(-c2csc(N3CCCCCC3)n2)cc1 do in these assays?
TROY signal inh: -35; TWEAK Fn14 block: -33; PPC-1+TRAIL kill: -12; TRAIL sens C8: 7; HSP90 inh: -2

How did CC1(C)CC(=O)c2sc(NC(=O)c3cccs3)nc2C1 do in these assays?
TROY signal inh: -27; Platelet DG rel: 3; TWEAK Fn14 block: 54*; PPC-1+TRAIL kill: 77*; TRAIL sens C8: 85*; HSP90 inh: 5; PPC-1 tox: 77*

How did Cc1sc2nc(C(C)(C)C)oc(=O)c2c1C do in these assays?
TROY signal inh: 11; Platelet DG rel: -2; TWEAK Fn14 block: -10; PPC-1+TRAIL kill: -9; TRAIL sens C8: 7; HSP90 inh: 4; PPC-1 tox: 1

How did CC1([N+](=O)[O-])COC(C=Cc2ccccc2)OC1 (stereo not drawn) do in these assays?
TROY signal inh: -16; TWEAK Fn14 block: -6; TRAIL sens C8: -16

What do the screens show for `O=C(Nc1ccc(Cl)cn1)c1ccc(Oc2ccccc2)cc1`?
TROY signal inh: -8; Platelet DG rel: 14; TWEAK Fn14 block: -4; TRAIL sens C8: 19; HSP90 inh: -2

What do the screens show for `O=C(NCCc1nc(-c2ccccc2Cl)no1)C1CCCCC1`?
TROY signal inh: -14; Platelet DG rel: -9; TWEAK Fn14 block: 6; TRAIL sens C8: 7

Results for O=C(Nc1nc2c(s1)CCCC2)c1cccs1 ?
TROY signal inh: 2; TWEAK Fn14 block: 57*; PPC-1+TRAIL kill: 51*; TRAIL sens C8: 62*; HSP90 inh: 13; PPC-1 tox: 52*

How did O=C1CSC(=S)N1Cc1ccccc1 do in these assays?
TROY signal inh: 6; TWEAK Fn14 block: -14; TRAIL sens C8: 3

What do the screens show for `Cc1ccnc(NC(=O)c2ccc3c(c2)OCO3)c1`?
TROY signal inh: 15; Platelet DG rel: 46; TWEAK Fn14 block: 55*; PPC-1+TRAIL kill: 75*; TRAIL sens C8: 77*; HSP90 inh: 13; PPC-1 tox: 74*

How did O=C(NCc1cccc(Cl)c1)c1cc(COc2ccc3ncccc3c2)on1 do in these assays?
TROY signal inh: 53*; Platelet DG rel: -19; TWEAK Fn14 block: 61*; PPC-1+TRAIL kill: 5; TRAIL sens C8: 31; HSP90 inh: 6

How did COc1ccc(C(=O)/C=C/Nc2ccccn2)c(OC)c1 do in these assays?
TROY signal inh: -76; Platelet DG rel: 12; TWEAK Fn14 block: -4; PPC-1+TRAIL kill: 15; TRAIL sens C8: 9; HSP90 inh: 4

How did CCOc1ccc(/C=N/NC(=O)c2[nH]ncc2Br)c(O)c1 do in these assays?
TROY signal inh: 24; Platelet DG rel: 84*; TWEAK Fn14 block: 76*; PPC-1+TRAIL kill: 57*; TRAIL sens C8: 79*; HSP90 inh: 2; PPC-1 tox: 56*

Results for COc1ccc(C(=O)NC(=O)Nc2cc(C)ccn2)cc1 ?
TROY signal inh: 79*; Platelet DG rel: 23; TWEAK Fn14 block: 97*; PPC-1+TRAIL kill: 87*; TRAIL sens C8: 84*; HSP90 inh: 22*; PPC-1 tox: 87*

What do the screens show for `Cc1cccc(OCC(=O)NNC(=O)c2ccccc2OCc2c(C)noc2C)c1`?
TROY signal inh: 7; TWEAK Fn14 block: 2; TRAIL sens C8: 2

Results for CN(Cc1ccc(Cl)cc1)C(=O)CNC(=O)C12CC3CC(CC(C3)C1)C2 ?
TROY signal inh: 8; TWEAK Fn14 block: -4; TRAIL sens C8: -8

What do the screens show for `COc1ccc2c(=O)c(-c3nc(C)cs3)coc2c1`?
TROY signal inh: 23; Platelet DG rel: 0; TWEAK Fn14 block: 79*; PPC-1+TRAIL kill: 45; TRAIL sens C8: 66*; HSP90 inh: 5; PPC-1 tox: 57*

How did C[C@H]1CN([C@@H](C)CO)C(=O)CCCn2nncc2CO[C@H]1CN(C)S(=O)(=O)c1ccccc1F do in these assays?
TROY signal inh: 0; TWEAK Fn14 block: -7; TRAIL sens C8: 4

What do the screens show for `COc1cc(/C=C/C(=O)N2CCN(C(=O)/C=C/c3cc(OC)c(OC)c(OC)c3)CC2)cc(OC)c1OC`?
TROY signal inh: -3; Platelet DG rel: 5; TWEAK Fn14 block: 3; TRAIL sens C8: -1; HSP90 inh: 4

How did COc1ccc(/C=C/c2nc3ccccc3n2Cc2ccc(OC)c(OC)c2)cc1 do in these assays?
TROY signal inh: -26; Platelet DG rel: 23; TWEAK Fn14 block: -23; PPC-1+TRAIL kill: 56*; TRAIL sens C8: 33; HSP90 inh: 1; PPC-1 tox: 55*

Results for CC(=O)c1ccc(-c2ccc(C(=O)NCC(c3ccco3)N(C)C)o2)cc1 (stereo not drawn) ?
TROY signal inh: -49; TWEAK Fn14 block: 3; TRAIL sens C8: 1

Screening results: PubChem BioAssay, several laboratories
